The list is not random: actives were taken first. Their share in the collection is about 3.8%.
Nrf2 inh: inhibitors of Nrf2 signaling; A549 ARE-Fluc reporter, luciferase luminescence, 18-24 h; Potency, µM (top dose mostly 46 µM), for the others: at the highest dose activity change, negative = inhibition, usual class: inhibitors; 360,000 tested, 2.1% active; AID 504444; further: on the % scale 0 is the no-effect control and ±100 the full control effect; nearly all actives have a fitted effect of over 60% in size
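Reporter: ARE-Fluc in A549. Exposure: 18-24 h, 37 °C, 5% CO2, 5% FBS OPTI-MEM. Readouts: fluorescent cytotoxicity (CellTiter-Fluor), then luminescent Nrf2 signal after BugLite.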
A549 tox: counter-screen for Nrf2 inhibitors: cytotoxicity in A549 cells; A549 ARE-Fluc cells, CellTiter-Fluor viability, 18-24 h; Potency, µM (highest dose often 46 µM), for inactives: at the highest dose activity change, negative = cytotoxicity, usual class: inhibitors; 390,000 tested, 0.16% active; further: on the % scale 0 is the no-effect control and ±100 the full control effect
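A549 ARE-Fluc cells in 5% FBS OPTI-MEM, 5000 cells/well, rested 2 h then exposed to compounds in concentration-response for 18-24 h at 37 °C. Viability by CellTiter-Fluor fluorescence (Ex 405/Em 525) after 30 min; luciferase luminescence (BugLite, 15 min, RT) read afterwards.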
HepG2 viability: counter-screen for TGF-b inhibitors: cytotoxicity in HepG2 cells; 410,000 tested, 0.76% active; HepG2 CAGA-GFP viability, ATP luminescence, 18 h; Potency, µM (top dose mostly 46.1 µM), without a hit: at the top dose activity change, negative = cytotoxicity, actives largely listed as cytotoxic
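CellTiter-Glo luminescence gave cytotoxicity after 18 hours at 37 degrees C. The cells were HepG2 CAGA-GFP in 1% FBS DMEM, stimulated with 500 pg/mL TGF-beta after compound addition. %Activity was normalised to no-cell wells (complete cell-killing) and DMSO (no toxicity), and curves were fitted and classified.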
ATXN2 expr inh: ATXN2 expression inhibition. HEK-293 ATXN2-luciferase reporter, luminescence, 24 h. Potency, µM (highest dose often 57 µM), without a hit: at the highest dose activity change, negative = inhibition, usual class: inhibitors. 360,000 tested, 0.72% active. AID 1745845; further: on the % scale 0 is the no-effect control and ±100 the full control effect; nearly all actives have a fitted effect of over 55% in size
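ATXN2-luciferase reporter cells (luciferase flanked by upstream and downstream ATXN2 gene portions) were treated 24 h at 37 °C with compounds at up to 57 uM. SteadyGlo luminescence gave expression; GF-AFC fluorescence gave viability.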
TGFb inhibitor: TGF-b pathway inhibition; HepG2 CAGA-GFP TGF-b/SMAD3 reporter, GFP fluorescence, 18 h; TGF-beta stimulated, 500 pg/mL final; Potency, µM (top dose mostly 46.1 µM), for inactives: top-dose activity, negative = inhibition, most hits filed as inhibitors; 410,000 tested, 1.2% active; AID 588855; further: on the % scale 0 is the no-effect control and ±100 the full control effect; nearly all actives have a fitted effect of over 65% in size
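HEPG2 CAGA-GFP cells (1000/well, DMEM with 1% FBS) were pre-incubated 2 h at 37 degrees C, given compound by pin tool, then stimulated with TGF-beta at 500 pg/mL final for 18 h before per-cell GFP fluorescence imaging.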
S2 tox: reduces viability in counter-screen for ATXN expression inhibitors | S2 cells (HEK-293 line with an ATXN2-luciferase reporter) viability, CellTiter-Fluor protease fluorescence, 24 h | Potency, µM (highest dose often 56.7 µM), usual class: cytotoxic | 400,000 tested, 0.49% active; further: nearly all actives have a fitted effect of over 40% in size
Numbers without * were called inactive; i = inactive; ? = inconclusive; / = no result given; ! = not confirmed by another sample; [ ] = another dose, or the depositor's remark. The call rests on the fitted dose curve; in most records, active means well fitted curve in the direction sought with a large enough effect; inconclusive means small, poorly fitted or top-dose-only effect, or another doubt; inactive means no such curve, though single readings can be large; an effect the other way counts as inactive or inconclusive. Potency means the concentration at half of the fitted maximal effect.

SMILES	Nrf2 inh	A549 tox	HepG2 viability	ATXN2 expr inh	TGFb inhibitor	S2 tox
COc1ccc(NC(=O)CSc2ccccn2)cc1OC	11.2%	-2.2%	-10.0%	11.1%	1.4%	i
O=C1/C(=C\c2ccccc2)CN(C(=O)CCN2CCCCC2)C/C1=C/c1ccccc1	3.5%	-5.2%	-105.7%	?	15.8µM*	?
Cc1nc2cc(-c3ccccc3)sc2c(=O)n1N	4.11µM*	-0.5%	7.08µM*	0.891µM*	-13.5%	i
Cc1c(Cl)cccc1NC(=O)Nc1ccc2snnc2c1	20.6µM*	?	-35.8%	?	?	i
COc1ccccc1N1CCN(CCCNC(=O)c2cnn(-c3cccc(Cl)c3)c2C2CCN(C(=O)OC(C)(C)C)CC2)CC1	-13.7%	-28.0%	12.6µM*	/	12.6µM*	/
CN(C)Cc1c(C(C)(C)O)[nH]c2ccc(C(F)(F)F)cc12	1.8%	-2.4%	-26.8%	3.4%	-6.1%	i
Cc1cccc(-c2nc3scc(CCNS(=O)(=O)c4ccc(F)cc4C)n3n2)c1	/	-0.8%	-32.9%	/	11.2µM*	/
COc1cccc(S(=O)(=O)NCc2ccc(C(=O)Nc3ccc(Cl)c(Cl)c3)cc2)c1	/	?	-35.9%	-10.8%	?	i
Cn1cc(-c2[nH]c3cc(NC(=O)[C@H](N)C4CCCCC4)cc4c3c2C=NNC4=O)cn1	/	/	/	1.09µM*	/	/
CCOc1ccc(NS(=O)(=O)c2ccc3[nH]c4c(c3c2)CCCCC4)cc1	?	-2.0%	-100.2%	?	?	?
Cc1ccc(NCCN(C)C)c2c(=O)c3cc(O)ccc3sc12	?	-7.3%	-114.5%	10.6µM*	?	26.7µM*
Cc1ccc2c(c1)C1(C=CC(=O)C=C1)CC(=O)N2C	-5.1%	-6.1%	-2.6%	/	-18.1%	/
COc1ccc(N(C(=O)c2ccc(OC)c(OC)c2)S(=O)(=O)c2ccc(Cl)cc2)cc1	?	-6.5%	-26.5%	-10.0%	-16.7%	i
Cc1ccccc1N(C(=O)Cn1nnc(-c2cccs2)n1)C(C(=O)NCCC(C)C)c1ccco1 (centres undefined)	?	?	-4.5%	-6.8%	?	i
O=c1c2ccccc2nc(/C=C/c2ccc([N+](=O)[O-])cc2)n1CCCO	13.6%	-9.3%	3.0%	2.0%	-6.1%	i
CCCCN(CCO)c1ncnc2sc(-c3ccccc3)cc12	?	-4.7%	-40.7%	?	?	i
NC(=O)c1c(OCc2c(F)cc(Br)cc2F)nsc1NC(=O)NCCCCN1CCCC1	/	/	/	30.6µM*	/	/
CCOC(=O)COc1ccccc1/C=N/O	6.5%	2.9%	5.9%	-0.2%	-9.4%	i
COc1cccc(-n2c(SCc3ccccn3)nc3c(c2=O)SCC3)c1	1.84µM*	-11.7%	-0.6%	-13.7%	-5.5%	i
CCCCN(C)CC(O)Cn1cc(/C=C/C(=O)c2ccc(C)cc2)c2ccccc21 (centres undefined)	-12.6%	-3.5%	12.6µM*	/	17.8µM*	/
O=C(/C=C\Nc1ccccc1Br)c1ccc2c(c1)OCO2	2.06µM*	-5.1%	-42.2%	?	7.1%	/
CCCCCCCCCC[n+]1ccc(/C=C/c2c(C)[nH]c3ccccc23)c2ccccc21	/	/	3.16µM*	/	2.51µM*	/
CC(=O)c1ccc(NC(=S)NC(C)CCc2ccccc2)cc1 (centres undefined)	-2.6%	12.4%	-41.9%	7.1%	12.6µM*	i
COc1ccc(Cn2cccc(NC(=O)Nc3cccc(OC)c3)c2=O)cc1	5.17µM*	?	-38.1%	-26.7%	?	i
O=C(CSc1nnc(-c2ccncc2)n1Cc1ccco1)Nc1nc(-c2ccccc2)cs1	13µM*	?	-29.0%	-17.7%	-8.1%	i
SMILES	Nrf2 inh	A549 tox	HepG2 viability	ATXN2 expr inh	TGFb inhibitor	S2 tox
CC1CCCN(S(=O)(=O)c2cc(C(=O)NCc3ccccc3Cl)n(C)c2)C1 (centres undefined)	/	-0.3%	-21.6%	-21.0%	?	?
COc1c(Br)cc(Br)cc1/C=N/NC(=O)c1ccncc1	-5.6%	-1.9%	0.2%	-6.4%	5.6%	i
CS(=O)(=O)c1nc(-c2ccc(F)cc2)cc(C(F)(F)F)n1	?	?	11.2µM*	?	?	?
Cc1c(Cl)ccc2sc(N3CCN(C(=O)C4CC4)CC3)nc12	/	-10.7%	-40.9%	0.0%	17.8µM*	?
Cc1nc(CNC(=O)CC2C(=O)NCCN2Cc2cccc(Oc3ccccc3)c2)cs1 (centres undefined)	-43.7%	24.5%	5.9%	/	12.4%	i
Cc1cc(S(=O)(=O)N(Cc2ccc(C(C)C)cc2)CC2CCCO2)ccc1-n1cnnn1 (centres undefined)	23.1µM*	-10.4%	-2.7%	-1.9%	?	i
Nc1ccc(C(=O)N2CCN(S(=O)(=O)c3ccc4c(c3)OCCCO4)CC2)cc1[N+](=O)[O-]	25.9µM*	?	-21.5%	-32.4%	?	i
CCOC(=O)c1c(CSCc2ccccc2)oc2ccc(O)c(CN(C)C)c12	-11.1%	-5.0%	22.4µM*	?	?	?
CN(c1ccccc1)S(=O)(=O)c1ccc(C(=O)Nc2ccncc2)cc1	?	5.8%	35.3%	-3.5%	-24.4%	i
CCN(CC)S(=O)(=O)c1ccc2oc(C(=O)NCc3ccc(C)cc3)c(C)c2c1	16.4µM*	1.8%	-28.6%	?	-4.1%	i
Cc1ccc(-n2c(O)c(/C=N/Nc3ccc(S(=O)(=O)N4CCOCC4)cc3[N+](=O)[O-])c3ccccc3c2=O)c(C)c1	18.4µM*	?	-47.1%	?	?	?
CN(C)CCNc1ncnc2c1ncn2[C@H]1CN(Cc2ccccc2)C[C@@H](CO)O1	/	/	-8.1%	9.7%	2.6%	i
CC1CCCCN1C(=O)Cn1c(SCC(=O)N(C)c2ccccc2)nc2ccccc21 (centres undefined)	/	-17.3%	-2.6%	-11.0%	5.0%	?
O=C1C(Cl)=C(NCCc2ccccc2)C(=O)N1CCc1ccccc1	13.2%	0.0%	-15.9%	14.9%	-10.0%	i
O=C(Cn1nc(C(F)(F)F)c2c1CCCC2)Nc1ccc(F)c(Cl)c1	?	-19.5%	-85.7%	?	11.2µM*	?
O=C(C[n+]1cccc(CNC(=O)c2ccc(OC(F)F)cc2)c1)c1ccccc1	?	5.8%	-13.5%	-9.5%[11.3 µM]	-1.6%	i

From PubChem BioAssay
